Measured values as given in PubChem BioAssay (NCI).
The panel holds about 83,000 compounds, 20% with a hit somewhere; the sample as a whole holds those more often.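 Each cell line was grown in a 96-well plate and treated with one concentration of compound for 48 hours. Values below 10 were considered active.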 A number with no mark means an inactive call. Active and inactive are the calls of the source.

What follows are molecules tested on MDA-MB-468 breast (assay: NCI-60 one-dose screen, 48 h (100 = growth as untreated, 0 = no growth, -100 = all killed)). Settings: 10 µM unless noted.

First: CCSc1nc(Cl)c(C#N)c(-c2ccc(F)cc2)n1
Second: CCN1C(=O)/C(=C/N2N=C(c3ccc(Cl)cc3)CC2c2ccc(OC)cc2)SC1=S (stereo unspecified)
The growth of the first is lower: 84.2% for the first, 93.3% for the second.

Compared with O=C(NNc1nc2cc(F)ccc2n2cncc12)c1cnccn1, Brc1ccc(-n2cc(-c3nn[nH]n3)c(-c3cccs3)n2)cc1 is higher in growth: 31.7% for the first, 92.4% for the second.

Going from CC1(C)CC[C@]2(CO)CC[C@]3(C)[C@H](CC[C@@H]4[C@@]5(C)CCCNC(C)(C)[C@@H]5CC[C@]43C)[C@H]2[C@H]1O to CC1=C(C(=O)Nc2ccc(F)cc2)C(c2ccccc2)C2=C(CC(C)(C)CC2=O)N1 (stereo unspecified), the growth falls from 71.3% to 67.7%.

First: COc1ccc(Cc2nc3cc(OC)c(OC)cc3c(=O)[nH]2)cc1
Second: COc1ccc(/C=C/C(=O)C(=O)/C=C/c2ccc(OC)c(OC)c2)cc1OC
The growth of the first is higher: 56% for the first, 20.1% for the second.

Compared with O=C(Nc1sc2c(c1C(=O)O)CCCC2)c1cccc(C(F)(F)F)c1, O=S(=O)(Oc1ccc(-c2cn3ccoc3n2)cc1)c1cccc(C(F)(F)F)c1 is higher in growth: 68.2% for the first, 86.9% for the second.

Compared with CCOC(=O)c1c2c(n(-c3ccc(C#N)cc3)c1-c1ccccc1)C=CCC2, O=C(Nc1ccccc1)Nc1ccc(C(=O)/C=C/c2ccc(N3CCCC3)cc2)cc1 is lower in growth: 88.9% for the first, 17.3% for the second.

Compared with COc1ccc(NS(=O)(=O)c2ccc(-c3cnc(C4CC4)o3)cc2)cc1, CCOC(=O)c1cccnc1Nc1ccc(NC(=O)Nc2ccc(Cl)c(C(F)(F)F)c2)cc1 is higher in growth: 12.5% for the first, 21.3% for the second.

First: CCC(CC)COC(=O)c1ccc(O)c(O)c1
Second: C#CCOc1ccccc1C(OC(=O)c1ccccc1)C(=O)NC(C)(C)C(C)(C)C (stereo unspecified)
The growth of the first is higher: 80.6% for the first, 80.5% for the second.

Going from N=C1S/C(=C/c2ccc(-c3ccc4c(c3)C(=O)NC4=O)o2)C(=O)N1c1ccc(Br)cc1 to Oc1c(Cl)cc(Cl)c2ccc(CN3CCNCC3)nc12, the growth falls from 51.6% to 34.4%.

Compared with C1=NCCc2ccccc21, Cc1csc(/N=C(N)/N=C(\N)c2cccnc2)n1 is lower in growth: 109% for the first, 91.9% for the second.

In the case of Cn1ccnc1C(=O)/C=C/c1ccc(C(=O)Nc2c(F)c(F)c(F)c(F)c2F)cc1, the growth is reported as -16.7% (active).
With CS(=O)(=O)Nc1cc(-c2ccc3ncc(C#N)c(Nc4cccc(Cl)c4F)c3c2)cnc1Cl the growth was -45.3% (active).
For C(=C\c1n(Cc2ccc3ccccc3c2)c(-c2ccccc2)c(-c2ccccc2)[n+]1Cc1ccc2ccccc2c1)/c1ccccc1, the growth was -70.8% (active).
CC(C)C[C@H](NC(=O)Cn1cccc(CNC(=O)c2ccccc2)c1=O)B(O)O was tested, and the growth was -19.5% (active).
With COc1cccc(Cn2cc3c(c2)-c2oncc2CC3)c1 the growth was 1.66% (active).
In the case of CCCC[n+]1c(/C=C\c2c(OC)cc(OC)cc2OC)ccc2ccccc21, the growth is reported as -31% (active).
